The entries come from a sample that favours hits as a whole.
Tg IFNy HTS = inhibitors of Toxoplasma gondii growth with IFN-gamma. Toxoplasma gondii growth in IFN-gamma-treated host cells; stronger effect = lower value. activity change, negative = inhibition, % (concentration not given with the values). hit rate 3.8% among 69,000; in the data active = activity change below about -70%, passing the limit was not always enough;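 also: host cells are HeLa cells infected with Toxoplasma gondii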
A number is an active result; n = inactive; ! = not active in a repeat.

SMILES | Tg IFNy HTS
CNC(=O)[C@H]1CC2CN(C(=O)Cc3cccs3)CC2N1C(C)=O (stereo not given in full) | n
COc1cccc(C(=O)Nc2ccc(-c3nc(Cn4cc(C)cn4)c(C)o3)cc2)c1 | -92.7
Cc1cccc(OCCCN(C)C(=O)CN)c1C | n
CCCc1ccc(S(=O)(=O)N2CCc3nc(-c4ccc(OC)cc4)sc3C2)cc1 | n
Cc1ccc(CN(CCCn2ccnc2)Cc2cc3c(cc2Cl)OCO3)o1 | n
Cc1ccc(C2c3[nH]c4ccccc4c3CCN2C(=O)c2cccs2)cc1 (stereo not given) | n
O=C(Nc1ccccc1)Nc1ccccc1SCCS(=O)(=O)c1ccc(Cl)cc1 | n
C[C@H](CO)N1C[C@H](C)[C@H](CN(C)Cc2ccncc2)OCCCC[C@H](C)Oc2ccc(NS(=O)(=O)c3ccc(Cl)cc3)cc2C1=O | n
COc1cccc(CC(=O)Nc2ccc(-c3nc(Cn4nc(C)cc4C)c(C)o3)cc2)c1 | -85
Cc1noc(C)c1CN1CCOc2c(O)cc(-c3cccc(Cl)c3)cc2C1 | -74
c1cc(-c2ccc(Cn3ccnc3)cn2)n2nccc2c1 | n
O=Nc1c(-c2c(O)[nH]c3ccccc23)[nH]c2ccccc12 | -84.5
Cc1[nH]c2ccc(CNC(=O)c3cc(CC(C)C)[nH]c(=O)n3)cc2c1C | n
Cc1ccc(C(C)NC(=O)CN2C[C@H]3C[C@H](O)[C@@H](O)C[C@H]3C2)cc1 (stereo not given in full) | n
Cc1ccccc1N=Nc1ccc(NC(=O)c2ccnn2C)c(C)c1 | n
CCOc1ccc(CCNC(=O)C2=C(C)C(=O)OC23CCN(S(=O)(=O)CC)CC3)cc1 | n
O=C(c1ccccc1)N1C[C@@H]2c3nc(NCC4CC4)ncc3CS(=O)(=O)[C@H]2C1 | n
CCOc1ccccc1CNC(=O)Cn1ncc2c(N3CCOCC3)ncnc21 | n
Cc1nc(Nc2cccc(C3CCCN3C(=O)c3n[nH]c4c3CCCC4)n2)sc1C (stereo not given) | n
CCn1nc(C)c(CN2CC3(CCNCC3)CC2C(=O)O)c1C (stereo not given) | n
CCCSCCCNc1nc(-c2nnc(-c3ccccc3)o2)nc2ccccc12 | -92
CO[C@@H]1CO[C@@]2(CCCN(C(=O)c3ccncn3)C2)C1 | n
FC(F)(F)c1cc(Oc2ccccc2)ncc1-c1nnc(-c2ccccc2Cl)o1 | n
CCn1c(C2CCCN(C(=O)c3ccc4scnc4c3)C2)nn(C)c1=O (stereo not given) | n
CCn1cc2c(n1)C(COC)CN(Cc1nccs1)C2 (stereo not given) | n
SMILES | Tg IFNy HTS
CC1CC(N(C(=O)c2ccco2)c2ccccc2)c2ccccc2N1C(=O)c1ccco1 (stereo not given) | n
CC[C@H](C)[C@H]1O[C@]2(CC[C@@H]1C)C[C@@H]1C[C@@H](C/C=C(\C)[C@@H](O[C@H]3C[C@H](OC)[C@@H](O[C@H]4C[C@H](OC)[C@@H](O)[C@H](C)O4)[C@H](C)O3)[C@@H](C)/C=C/C=C3\CO[C@@H]4[C@H](O)C(C)=C[C@@H](C(=O)O1)[C@]34O)O2 | -86.8!
Clc1ccc(CSc2n[nH]c(-c3ccccn3)n2)cc1 | n
Cc1ccc(CN2CCC3(CC2)c2ncc(-c4ccccc4)n2CCN3C)o1 | n
CSc1ccc(C2c3[nH]c4ccccc4c3CCN2C(=O)c2ccco2)cc1 (stereo not given) | n
COCCN(C)C(=O)c1cc(-c2ccn(CC3CC3)n2)n2ccccc12 | n
CCc1ccc(S(=O)(=O)N2CCc3nc(-c4cccc(OC)c4)sc3C2)cc1 | n
Cc1cc(C(=O)N2CCC(c3cc4c(ncn4C)c(NCC4CC4)n3)CC2)ccc1Cl | -85
Cc1ccc(C)c(NC(=O)N2CCC3(CC2)Nc2ccccc2-n2cccc23)c1 | n
CCN1c2cc(C)ccc2-n2cccc2C12CCN(C(=O)Nc1ccc3c(c1)OCCO3)CC2 | n
CCC(CC)n1nc(C)cc1NC(=O)CCn1nnnc1C | n
COc1ccc(Nc2nc(NC(=O)Nc3ccc(Cl)cc3)n[nH]2)cc1 | n
COc1cc(CCc2cc(NC(=O)c3ccc(N4C[C@@H](C)N[C@@H](C)C4)cc3)n[nH]2)cc(OC)c1 | -74
c1ccc(-c2nnc(-c3nc(NCCc4cccs4)c4ccccc4n3)o2)cc1 | n
O=C(Cn1ncc2c(N3CCN(c4ccccc4)CC3)ncnc21)Nc1ccc(F)cc1 | n
c1ccc2c(c1)CC1(CCCCC1)n1nnnc1-2 | n
O=C(c1ccccc1Br)N1CCc2c([nH]c3ccccc23)C1c1ccc(Cl)cc1 (stereo not given) | n
Cc1cc(C)n(Cc2nc(-c3ccc(NC(=O)c4ccc(C)c(F)c4)cc3)oc2C)n1 | n
NC1=NN=C(c2ccc3c(c2)OCCO3)CS1 | -81
Cc1nc2c(nc(SCc3nc(-c4ccccc4C)oc3C)n2C)c(=O)[nH]1 | n
CC(C)C(=O)c1ccc2onc(-c3coc(C4CC4)n3)c2c1 | n
CCOc1ccc(NC2=NCC(=O)N2c2ccc(OCC)cc2)cc1 | n
COc1ccc(-c2nc(C)c(CCNC(=O)c3cccc([N+](=O)[O-])c3)s2)cc1 | n
COc1ccc2cc(-c3cc(-c4cc(Cl)cc(Cl)c4)nn3[C@@H](C)c3ccc(C(=O)NCCC(=O)O)cc3)ccc2c1 | -72.7
CC(C)n1cnc(-c2cc(C(=O)C3CC3)c3ccccn23)c1 | n
SMILES | Tg IFNy HTS
CCN1c2cc(C)ccc2-n2cccc2C12CCN(C(=O)Nc1ccccc1OC)CC2 | -88.2
CNC(=O)c1ccc(CNC(=O)c2[nH]c3ccc(C)cc3c2C)o1 | -108
COc1ccccc1-c1nc(Cn2nnc(-c3nc(-c4ccc(SC)cc4)no3)c2C)c(C)o1 | n
Cc1ccc(C(=O)N2CCc3c([nH]c4ccccc34)C2c2cccc(C)c2)cc1 (stereo not given) | n
CC(C)c1cc(C(=O)O)nc2ncnn12 | n
Cc1ccc2nc(C3CCCN3CCC(=O)O)[nH]c2c1 (stereo not given) | n
CN1CCN(CCCN2c3ccccc3Sc3ccc(C(F)(F)F)cc32)CC1 | -80!
Cc1cc(C)c(S(=O)(=O)N2CCc3nc(-c4ccccc4)sc3C2)cc1C | -89
c1cnc(SCc2cccnc2)nc1 | n
O=C(c1cccc(F)c1)N1CCc2c([nH]c3ccccc23)C1c1ccccc1 (stereo not given) | n
CCN1c2cc(C)ccc2-n2cccc2C12CCN(C(=O)Nc1cc(C)cc(C)c1)CC2 | n
Cc1ccccc1-c1nc(CN2C(=O)CSc3ccc(S(=O)(=O)N4CCCC4)cc32)c(C)o1 | -80.3
N#CCSC1=Nc2ccccc2C2=NC(CCC(=O)NCc3ccc4c(c3)OCO4)C(=O)N12 (stereo not given) | n
c1cc(-n2cnnc2)ccc1OCC1CCCO1 (stereo not given) | n
COc1ccc2[nH]c3c(c2c1)CCNC3C1CC=C(C)CC1 (stereo not given) | -84.0
CCOC(=O)C1(CC)NC(c2ccc(N(C)C)cc2)C2C(=O)N(CC)C(=O)C21 (stereo not given) | n
CNc1ncccc1C(=O)NCC1CCCN(Cc2cnc[nH]2)C1 (stereo not given) | n
Cn1c(=O)n(C)c2cc(Cn3ccnc3-c3ccc(-n4ccnc4)cc3)ccc21 | n
CCc1ccccc1-c1cccc(N2CCNCC2)n1 | n
O=C1CC(COCc2ccccc2)c2c(n[nH]c2-c2cccs2)N1 (stereo not given) | n
CCc1ccc(S(=O)(=O)N2CCC3(CC2)NCCN=C3NCc2ccc(C)cc2)cc1 | n

From PubChem
